The values below come from ChEMBL document CHEMBL3988442, “University of Dundee, Small-Polar-MMV Screening Library” (2021).

What all share (parameters): scale not given: direction of the effect not stated beside the values
Test [1] deals with Protein translocase subunit SecA (Escherichia coli (strain K12)) (UniProt P10408). In words: Assay to Identify E. coli SecA ATPase Inhibitors. Format: functional. The conditions noted are these: 30 µM.
Test [2] concerns the target T1, Ubiquitin-activating enzyme e1, putative (Leishmania donovani (strain BPK282A1)) (UniProt E9BSI1).
T1 sequence (whole entry): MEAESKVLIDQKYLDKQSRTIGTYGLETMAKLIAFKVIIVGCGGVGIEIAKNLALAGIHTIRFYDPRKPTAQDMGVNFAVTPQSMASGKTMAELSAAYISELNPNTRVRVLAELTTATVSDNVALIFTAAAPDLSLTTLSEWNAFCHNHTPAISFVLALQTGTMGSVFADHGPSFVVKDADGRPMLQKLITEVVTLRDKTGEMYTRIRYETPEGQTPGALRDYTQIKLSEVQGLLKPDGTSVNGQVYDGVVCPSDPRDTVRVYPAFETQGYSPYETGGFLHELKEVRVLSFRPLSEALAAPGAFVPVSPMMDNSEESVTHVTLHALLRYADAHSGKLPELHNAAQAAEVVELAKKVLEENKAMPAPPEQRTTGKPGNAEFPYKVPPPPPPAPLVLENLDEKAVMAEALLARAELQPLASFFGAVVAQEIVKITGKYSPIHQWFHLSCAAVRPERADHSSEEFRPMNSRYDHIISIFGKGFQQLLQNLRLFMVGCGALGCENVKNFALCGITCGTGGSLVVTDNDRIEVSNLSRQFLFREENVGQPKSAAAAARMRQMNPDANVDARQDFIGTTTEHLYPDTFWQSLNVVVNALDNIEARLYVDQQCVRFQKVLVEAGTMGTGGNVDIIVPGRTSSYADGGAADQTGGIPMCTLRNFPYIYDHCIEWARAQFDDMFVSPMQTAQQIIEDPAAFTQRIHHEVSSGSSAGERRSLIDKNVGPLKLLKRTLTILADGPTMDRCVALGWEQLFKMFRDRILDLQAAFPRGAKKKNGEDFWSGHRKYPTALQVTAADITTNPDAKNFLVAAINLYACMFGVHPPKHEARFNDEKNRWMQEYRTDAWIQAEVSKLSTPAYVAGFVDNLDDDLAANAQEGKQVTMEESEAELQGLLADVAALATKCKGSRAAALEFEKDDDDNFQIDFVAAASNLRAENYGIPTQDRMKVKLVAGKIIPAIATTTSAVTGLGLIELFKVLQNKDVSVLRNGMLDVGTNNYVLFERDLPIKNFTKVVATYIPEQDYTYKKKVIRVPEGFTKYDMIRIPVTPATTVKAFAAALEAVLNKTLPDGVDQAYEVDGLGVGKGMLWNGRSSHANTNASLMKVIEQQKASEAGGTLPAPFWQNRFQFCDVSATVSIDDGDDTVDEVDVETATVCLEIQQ
In words: Leishmania donovani Ubiquitin Activating Enzyme (LdE1). The test is classed as functional. Conditions: 30 µM.

The target in test [3] is AMP-activated protein kinase, AMPK (Homo sapiens) (UniProt P54646+O43741+P54619+Q9UGJ0+Q9Y478+Q13131+Q9UGI9). As to the kind of experiment: AMP-dependent Kinase enzyme assay. An in vitro enzyme assay that detects ADP turnover that is directly proportional to AMPK activity. This uses naive AMPK that is activated during the assay with MK-8722. The test is classed as functional. Conditions: 30 µM.

For test [4], the target named is Sialic acid-binding Ig-like lectin 9 (Homo sapiens) (UniProt Q9Y336). In words: Hs-Siglec9 ALPHAscreen SOP 20170721. The conditions noted are these: 10 µM.
Sequence of Sialic acid-binding Ig-like lectin 9 (Homo sapiens) (Q9Y336 whole entry): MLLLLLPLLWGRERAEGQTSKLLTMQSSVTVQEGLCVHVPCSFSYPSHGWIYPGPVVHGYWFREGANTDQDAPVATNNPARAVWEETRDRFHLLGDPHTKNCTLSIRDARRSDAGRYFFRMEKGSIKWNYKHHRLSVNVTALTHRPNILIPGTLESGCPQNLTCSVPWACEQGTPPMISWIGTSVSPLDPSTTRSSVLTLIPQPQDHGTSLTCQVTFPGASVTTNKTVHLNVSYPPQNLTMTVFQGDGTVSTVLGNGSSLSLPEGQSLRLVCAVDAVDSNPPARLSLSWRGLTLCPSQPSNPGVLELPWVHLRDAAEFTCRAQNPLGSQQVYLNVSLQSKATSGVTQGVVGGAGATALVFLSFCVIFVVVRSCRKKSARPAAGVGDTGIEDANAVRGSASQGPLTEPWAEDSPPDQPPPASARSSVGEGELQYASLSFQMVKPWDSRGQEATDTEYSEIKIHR
The subject of another test is Trypanosoma cruzi. In words: Trypanosoma cruzi phosphomannomutase and mannose-1-phosphate guanylyltransferase assay. The conditions noted are these: 10 µM. Format: functional.
In test [5] the target is T2, Arginase-2, mitochondrial (Homo sapiens) (UniProt P78540).
T2 sequence (whole entry): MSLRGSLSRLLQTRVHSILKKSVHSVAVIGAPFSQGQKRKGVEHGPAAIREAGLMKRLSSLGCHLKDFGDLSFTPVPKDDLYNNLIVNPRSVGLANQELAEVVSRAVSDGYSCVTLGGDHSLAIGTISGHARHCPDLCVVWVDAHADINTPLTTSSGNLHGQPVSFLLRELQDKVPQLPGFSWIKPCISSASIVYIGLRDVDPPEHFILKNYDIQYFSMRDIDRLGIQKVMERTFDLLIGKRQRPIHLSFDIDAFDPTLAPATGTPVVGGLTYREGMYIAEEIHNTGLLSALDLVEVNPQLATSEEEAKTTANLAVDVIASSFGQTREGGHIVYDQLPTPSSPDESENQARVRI
As to the kind of experiment: in vitro enzyme assay to detect the production of urea directly proportional to the activity of Arginase II. Also: in the data most compounds retested in dose-response had high values. Format: functional. The conditions noted are these: 33.3 µM.

The target in test [6] is T3, Proteasome subunit beta (Trypanosoma cruzi) (UniProt O96673).
T3 sequence (whole entry): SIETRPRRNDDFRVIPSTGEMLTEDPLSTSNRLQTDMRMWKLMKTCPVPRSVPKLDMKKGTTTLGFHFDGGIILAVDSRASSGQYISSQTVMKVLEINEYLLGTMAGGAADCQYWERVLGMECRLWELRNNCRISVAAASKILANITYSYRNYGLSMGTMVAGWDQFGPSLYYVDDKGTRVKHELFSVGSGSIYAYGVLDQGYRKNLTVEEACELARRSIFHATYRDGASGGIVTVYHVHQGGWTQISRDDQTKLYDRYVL
In words: Trypanosoma cruzi proteasome chymotrypsin-like activity (TcProtChymo) assay. Also: in the data most compounds retested in dose-response had high values. Format: functional. The conditions noted are these: 9.37 µM.

The species entered for a further test is Homo sapiens. As to the kind of experiment: To identify inhibition of the IFN signalling (Jak-Stat) pathway via expression of an eGFP reporter gene under the control of an IFN-stimulated response element (ISRE) containing MxA promoter. Format: functional. Conditions: 30 µM. Background: Reporter assays use an easily measured gene product as a stand-in for the process of interest.

For test [7], the target named is T4, Tyrosyl-tRNA synthetase, putative (Trypanosoma cruzi (strain CL Brener)) (UniProt Q4DSP6).
T4 sequence (whole entry): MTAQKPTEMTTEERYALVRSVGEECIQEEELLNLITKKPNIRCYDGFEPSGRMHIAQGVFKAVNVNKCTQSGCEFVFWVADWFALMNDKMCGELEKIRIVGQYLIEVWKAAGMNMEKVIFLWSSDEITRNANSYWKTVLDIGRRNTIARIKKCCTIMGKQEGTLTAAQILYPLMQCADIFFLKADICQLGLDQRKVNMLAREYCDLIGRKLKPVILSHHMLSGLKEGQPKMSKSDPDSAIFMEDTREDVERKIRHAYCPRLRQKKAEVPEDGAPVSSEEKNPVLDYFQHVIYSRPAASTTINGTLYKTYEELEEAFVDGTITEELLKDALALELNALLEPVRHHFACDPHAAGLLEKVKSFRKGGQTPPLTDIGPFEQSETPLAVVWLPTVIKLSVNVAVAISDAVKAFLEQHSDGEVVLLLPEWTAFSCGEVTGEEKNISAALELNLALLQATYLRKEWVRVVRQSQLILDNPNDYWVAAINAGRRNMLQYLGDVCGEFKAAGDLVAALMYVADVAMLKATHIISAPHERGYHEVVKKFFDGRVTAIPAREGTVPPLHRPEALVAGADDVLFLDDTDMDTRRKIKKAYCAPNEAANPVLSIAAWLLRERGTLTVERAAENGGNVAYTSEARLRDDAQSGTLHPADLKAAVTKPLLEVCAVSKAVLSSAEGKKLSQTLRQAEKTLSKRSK
In words: Trypanosoma cruzi tyrosyl tRNA synthetase (TcYRS) _High Tyrosine SOP. Also: in the data most compounds retested in dose-response had high values. The test is classed as functional. The conditions noted are these: 30 µM.

Test [8] addresses T4, Tyrosyl-tRNA synthetase, putative (Trypanosoma cruzi (strain CL Brener)). As to the kind of experiment: Trypanosoma cruzi tyrosyl tRNA synthetase (TcYRS) SOP. The test is classed as functional. The conditions noted are these: 30 µM.
For test [9], the target named is Chromo domain-containing protein 1 (Saccharomyces cerevisiae (strain ATCC 204508 / S288c) (Baker's yeast)) (UniProt P32657). As to the kind of experiment: ScCHD-1 Enzyme Inhibition Assay. Also: in the data most compounds retested in dose-response had high values. The test is classed as functional. Conditions: 30 µM.
Sequence of Chromo domain-containing protein 1 (Saccharomyces cerevisiae (strain ATCC 204508 / S288c) (Baker's yeast)) (P32657 whole entry, the tested form may be a part): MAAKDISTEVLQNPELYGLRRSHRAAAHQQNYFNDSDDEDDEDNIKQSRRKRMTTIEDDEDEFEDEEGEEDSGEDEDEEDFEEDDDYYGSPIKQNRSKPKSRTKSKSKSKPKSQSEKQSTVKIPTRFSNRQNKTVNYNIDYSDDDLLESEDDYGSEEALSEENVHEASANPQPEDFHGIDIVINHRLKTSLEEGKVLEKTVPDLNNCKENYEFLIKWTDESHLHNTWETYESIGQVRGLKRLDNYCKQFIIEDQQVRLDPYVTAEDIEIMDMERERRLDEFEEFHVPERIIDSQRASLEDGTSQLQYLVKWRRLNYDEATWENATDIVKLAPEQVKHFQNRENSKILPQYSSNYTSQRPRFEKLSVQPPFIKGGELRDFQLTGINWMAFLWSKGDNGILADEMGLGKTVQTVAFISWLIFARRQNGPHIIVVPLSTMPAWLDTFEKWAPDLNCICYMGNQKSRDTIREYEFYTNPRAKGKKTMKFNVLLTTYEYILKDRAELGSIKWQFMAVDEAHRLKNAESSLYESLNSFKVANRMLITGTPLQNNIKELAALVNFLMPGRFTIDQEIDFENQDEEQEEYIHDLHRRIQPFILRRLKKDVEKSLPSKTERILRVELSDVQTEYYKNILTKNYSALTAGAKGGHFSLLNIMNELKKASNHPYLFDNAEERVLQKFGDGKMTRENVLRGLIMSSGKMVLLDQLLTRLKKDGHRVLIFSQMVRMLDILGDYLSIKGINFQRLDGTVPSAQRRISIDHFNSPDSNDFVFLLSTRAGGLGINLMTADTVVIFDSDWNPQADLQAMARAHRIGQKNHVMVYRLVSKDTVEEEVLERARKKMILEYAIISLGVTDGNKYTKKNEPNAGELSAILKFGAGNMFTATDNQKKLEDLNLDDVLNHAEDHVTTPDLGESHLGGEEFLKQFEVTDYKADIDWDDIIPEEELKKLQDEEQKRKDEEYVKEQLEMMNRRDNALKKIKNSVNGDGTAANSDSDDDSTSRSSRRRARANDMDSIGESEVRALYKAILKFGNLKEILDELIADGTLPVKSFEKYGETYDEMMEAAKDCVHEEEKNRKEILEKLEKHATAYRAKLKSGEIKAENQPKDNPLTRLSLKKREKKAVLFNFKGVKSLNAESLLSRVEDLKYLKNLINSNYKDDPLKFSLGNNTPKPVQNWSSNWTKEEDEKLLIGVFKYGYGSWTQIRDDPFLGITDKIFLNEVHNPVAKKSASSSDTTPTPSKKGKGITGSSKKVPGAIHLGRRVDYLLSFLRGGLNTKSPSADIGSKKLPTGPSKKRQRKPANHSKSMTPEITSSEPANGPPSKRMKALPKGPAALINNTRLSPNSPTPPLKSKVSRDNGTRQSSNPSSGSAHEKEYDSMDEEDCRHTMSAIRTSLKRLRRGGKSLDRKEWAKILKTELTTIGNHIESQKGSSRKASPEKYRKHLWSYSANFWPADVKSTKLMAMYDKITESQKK

For some of these results: Results with a measured potency or affinity are listed apart.

Sequence of Protein translocase subunit SecA (Escherichia coli (strain K12)) (P10408 whole entry): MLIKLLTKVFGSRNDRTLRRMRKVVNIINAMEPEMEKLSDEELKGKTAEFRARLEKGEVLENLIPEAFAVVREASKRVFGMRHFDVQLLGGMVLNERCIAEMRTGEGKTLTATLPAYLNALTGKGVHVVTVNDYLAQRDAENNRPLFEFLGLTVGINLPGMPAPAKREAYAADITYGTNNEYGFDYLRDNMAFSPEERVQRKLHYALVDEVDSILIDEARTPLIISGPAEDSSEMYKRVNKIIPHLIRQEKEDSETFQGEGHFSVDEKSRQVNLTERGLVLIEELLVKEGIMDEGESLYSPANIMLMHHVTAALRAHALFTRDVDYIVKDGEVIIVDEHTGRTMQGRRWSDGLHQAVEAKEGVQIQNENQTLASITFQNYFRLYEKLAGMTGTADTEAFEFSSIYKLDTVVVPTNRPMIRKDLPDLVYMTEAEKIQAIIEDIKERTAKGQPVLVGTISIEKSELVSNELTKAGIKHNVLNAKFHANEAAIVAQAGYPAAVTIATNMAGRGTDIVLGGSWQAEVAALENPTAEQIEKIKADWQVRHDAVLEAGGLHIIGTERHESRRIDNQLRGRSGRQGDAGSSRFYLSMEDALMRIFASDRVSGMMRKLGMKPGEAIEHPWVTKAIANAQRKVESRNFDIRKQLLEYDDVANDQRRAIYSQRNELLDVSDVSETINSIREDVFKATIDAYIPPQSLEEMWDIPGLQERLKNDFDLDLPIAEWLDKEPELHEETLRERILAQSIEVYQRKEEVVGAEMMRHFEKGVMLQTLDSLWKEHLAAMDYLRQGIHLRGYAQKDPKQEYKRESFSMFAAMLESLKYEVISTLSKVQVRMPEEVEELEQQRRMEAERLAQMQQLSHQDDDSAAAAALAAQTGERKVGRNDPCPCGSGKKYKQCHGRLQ

On to `Cc1cccc(C(=O)NC2CCN(c3cnn(C)c3)C2=O)n1` (stereo not drawn), for which the Percent Effect in test [1] is -4.94%; in test [2], 16.2%; in [3], -3.39%; in [4], 24.3%; in the test with Trypanosoma cruzi, 7.33%; in [5] it was 23.6%. The Percent Effect was 9.36% in test [6]; -7.64% in the test listed under Homo sapiens; 3.23% in [7]; 13.6% in [8]; -10.2% in test [9].
Take `CCc1cnc2c(c1Nc1ccncc1)c(=O)n(C)c(=O)n2C`: the Percent Effect was 0.799% in test [1]; 18.2% in [2]; 5.71% in test [3]; -13.1% in test [4]; 2.27% in the test on Trypanosoma cruzi; 1.94% in [5]. The Percent Effect in [6] was 14.6%; in the test listed under Homo sapiens, 35.5%; in [7], 7.41%; in [8], 14.1%; in test [9] it was -10.9%.
On to `CCCc1n[nH]c(C2CN(C(=O)c3ccco3)CCO2)n1` (stereo not drawn), for which the Percent Effect in [1] was -3.05%; in test [2], 0%; in test [3], 2.64%; in test [4] it was -8.28%; in the test with Trypanosoma cruzi, -1.03%; in test [5], 2.52%. The Percent Effect in test [6] is 8.71%; in the test filed under Homo sapiens, -11.3%; in test [7] it was 0.493%; in test [8] it was -1.24%; in test [9], 13.1%.
As for `COc1ccc(C(=O)N(Cc2cnn(C)c2)C(C)C)cc1Br`, the Percent Effect in [1] is -4.7%; in test [2], 0%; in test [3], -7.42%; in test [4] it was 8.74%; with Trypanosoma cruzi, 6.44%; in test [5], -2.52%. Besides, the Percent Effect is -1.61% in test [6]; -4.21% in the test listed under Homo sapiens; 2.46% in test [7]; 11.1% in test [8]; -4.6% in [9].
As for `CCc1ccc(S(=O)(=O)Nc2c(C)cccc2C(=O)O)s1`, the Percent Effect in [1] was -6.89%; in [2] it was 5.26%; in [3], -2.41%; in test [4], 7.53%; in the test with Trypanosoma cruzi, 2.71%; in test [5] it was -2.16%. Also, the Percent Effect in test [6] is 3.64%; in the test filed under Homo sapiens it was -1.38%; in test [7], 2.46%; in [8], 6.17%; in test [9] it was 2.56%.
Regarding `Cc1ccc(CN(Cc2c[nH]cn2)C2CC(C)(C)NC(C)(C)C2)o1`, the Percent Effect was -2.16% in test [1]; 4.05% in test [2]; 13.8% in test [3]; 0.615% in test [4]; -9.49% in the test on Trypanosoma cruzi; -1.62% in test [5]. Further, the Percent Effect in test [6] is 10.4%; in the test filed under Homo sapiens, 12.1%; in test [7] it was 4.3%; in test [8] it was 3.9%; in [9], -10.2%.
Regarding `CNc1cc(CNC(=O)c2ccccn2)nc(-c2ccncc2)n1`, the Percent Effect in test [1] is -1.08%; in [2], 17.6%; in test [3], 3.35%; in test [4] it was -3.17%; in the test on Trypanosoma cruzi it was 2.37%; in test [5], 0.696%. The Percent Effect in test [6] was 14.7%; in the test filed under Homo sapiens, 2.78%; in test [7] it was 2.15%; in [8] it was 24.7%; in test [9], -15.3%.
Take `Cc1cc(C)c(CNC(=O)C2CCCN(c3cnccn3)C2)c(=O)[nH]1` (stereo not drawn): the Percent Effect is -3.46% in test [1]; 10.5% in [2]; -6.83% in [3]; 10.1% in test [4]; -4.13% in the test on Trypanosoma cruzi; -1.53% in test [5]. The Percent Effect was 11.5% in test [6]; -8.19% in the test listed under Homo sapiens; -0.49% in test [7]; -12.2% in test [8]; -5.39% in test [9].
